The values that follow come from PubChem BioAssay (Tox21).

Values joined by “and” are separate entries in the source; they are usually repeats but may differ in a detail not shown here. Identical values can stand only once. Records with an inconclusive call do not appear. Unmarked numbers belong to inactive results. Active and inactive are the calls of the source. Unless noted, calls come from the whole dose curve; as a rule, active = well fitted curve in the direction sought with a large enough effect in the repeat runs; inconclusive = weak or mixed curves; inactive = no such curve, though single readings can be large; an effect the other way counts as inactive or inconclusive.

A short description of assay [1]: qHTS assay to identify aromatase inhibitors - cell viability counter screen (AID 743084).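 Note: cells stimulated with testosterone during compound exposure; nearly all actives have a fitted effect of over 55% in size.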
For assay [2], the target named is Aryl hydrocarbon receptor (Homo sapiens) (UniProt P35869). The assay is described as follows: qHTS assay to identify small molecule that activate the aryl hydrocarbon receptor (AhR) signaling pathway (AID 743085).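 For activation: HG2L7.5c1 human HepG2 liver cells with stably integrated DRE-driven firefly reporter; series mostly up to about 70 µM.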 Note: nearly all actives have a fitted effect of over 15% in size. Note: potency is the fitted concentration of half-maximal effect. The method, boiled down:
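Steps: seed HepG2-AhR-luc cells; allow 5 h at 37C; pin-transfer test compound or vehicle; incubate 24 h at 37C; add viability dye (30 min, 37C) and read fluorescence; add luciferase substrate (30 min, RT) and read luminescence.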
For orientation: In qHTS, concentration-response curves come from the screen itself.

Assay [3] is described as follows: qHTS assay to identify small molecule that activate the aryl hydrocarbon receptor (AhR) signaling pathway - cell viability counter screen (AID 743086).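 Note: HepG2 liver cells carrying the AhR DRE luciferase reporter; series mostly up to about 70 µM; nearly all actives have a fitted effect of over 45% in size.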 The method in brief:
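HepG2-AhR-luc (HG2L7.5c1) cells, 4000/well, treated 24 h at 37 C with compound; viability measured as CellTiter-Fluor fluorescence after 30 min in the same wells as the luciferase read.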

Assay [4] concerns the target Peroxisome proliferator-activated receptor gamma (Homo sapiens) (UniProt P37231). The assay is described as follows: qHTS assay to identify small molecule agonists of the peroxisome proliferator-activated receptor gamma (PPARg) signaling pathway (AID 743094; active = well fitted activation curve with a large enough effect in the signal ratio in the repeat runs, not every such curve was filed as active; the % refers to the signal ratio). The method in brief: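 Quantitative HTS agonist mode: stable HEK293H line with UAS-beta-lactamase reporter under PPARg control, 17 h compound exposure at 37C, fluorescence after 1 h FRET substrate loading at room temperature.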

The target is the same in assay [5]. The assay is described as follows: qHTS assay to identify small molecule antagonists of the peroxisome proliferator-activated receptor gamma (PPARg) signaling pathway (AID 743191; calls by dose curve; note: series mostly up to about 63 µM; nearly all actives have a fitted effect of over 30% in size). The method in brief: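 GeneBLAzer PPARg UAS-bla HEK293H cells, 5 h post-plating, exposed to compounds 17 h at 37C. LiveBLAzer B/G FRET substrate added for 1 h at room temperature; beta-lactamase reporter read by fluorescence intensity.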

Assay [6] is described as follows: qHTS assay to identify small molecule antagonists of the peroxisome proliferator-activated receptor gamma (PPARg) signaling pathway - cell viability counter screen (AID 743194). Note: nearly all actives have a fitted effect of over 55% in size. Note: potency is the fitted concentration of half-maximal effect. The method in brief:
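Cytotoxicity counter screen in PPARg-bla HEK293H cells, same wells as reporter assay. Compounds plus 50 nM rosiglitazone (final) for 17 h at 37 C, then viability read by CellTiter-Glo luminescence.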

A short description of assay [7]: qHTS assay for small molecule agonists of the antioxidant response element (ARE) signaling pathway (AID 743202; active = well fitted activation curve with a large enough effect in the signal ratio in the repeat runs, not every such curve was filed as active; the % refers to the signal ratio; note: potency is the fitted concentration of half-maximal effect). The method, boiled down:
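ARE-bla HepG2 cells (beta-lactamase reporter under the antioxidant response element), plated 5 hours, then exposed to compounds 16 hours at 37 C. LiveBLAzer B/G FRET substrate added for 2 hours at room temperature; fluorescence intensity read.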

The nature of assay [8]: qHTS assay for small molecule agonists of the antioxidant response element (ARE) signaling pathway - cell viability counter screen (AID 743203; calls by dose curve; note: nearly all actives have a fitted effect of over 55% in size). The method, boiled down:
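Seeded at 2,000 cells/well, ARE-bla HepG2 cells were incubated 5 hrs before compound addition. After 16 hrs of treatment at 37C with 5% CO2, CellTiter-Glo reagent was added and luminescence read 30 min later.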

Assay [9] in a line: qHTS assay for small molecule activators of the heat shock response signaling pathway - cell viability counter screen (AID 743209). Note: nearly all actives have a fitted effect of over 50% in size. The method, boiled down:
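First, HSE-bla HeLa cells were seeded at 1500 cells/well and kept overnight at 37 C. Next, compounds were pinned in and incubated 5 h. After the FRET substrate step, CellTiter-Glo was added and luminescence read 30 min later.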

Assay [10] is described as follows: qHTS assay for small molecule activators of the heat shock response signaling pathway (AID 743210; active = well fitted activation curve with a large enough effect in the signal ratio in the repeat runs, with a control signal flat, not every such curve was filed as active; the % refers to the signal ratio; note: series mostly up to about 63 µM). The method in brief: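 HSE-bla HeLa cells (beta-lactamase reporter under heat shock response elements), plated overnight, then exposed to compounds 5 h at 37 C; LiveBLAzer B/G FRET substrate added, 2.5 h at room temperature, fluorescence intensity read.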

Peroxisome proliferator-activated receptor gamma (Homo sapiens), sequence (P37231 whole entry, looked up): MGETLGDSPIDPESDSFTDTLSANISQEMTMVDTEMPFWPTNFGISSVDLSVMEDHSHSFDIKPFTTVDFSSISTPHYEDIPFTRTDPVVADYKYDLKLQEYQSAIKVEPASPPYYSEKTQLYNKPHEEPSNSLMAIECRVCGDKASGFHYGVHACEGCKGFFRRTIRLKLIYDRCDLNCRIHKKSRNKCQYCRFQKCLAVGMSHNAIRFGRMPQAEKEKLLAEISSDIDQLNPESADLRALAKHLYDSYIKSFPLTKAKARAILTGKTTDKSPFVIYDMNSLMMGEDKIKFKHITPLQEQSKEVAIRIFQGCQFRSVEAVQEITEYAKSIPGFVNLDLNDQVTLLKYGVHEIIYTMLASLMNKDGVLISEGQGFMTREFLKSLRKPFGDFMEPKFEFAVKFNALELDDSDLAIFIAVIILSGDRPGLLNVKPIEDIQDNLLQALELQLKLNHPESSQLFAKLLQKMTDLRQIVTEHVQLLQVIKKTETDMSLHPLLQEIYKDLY
Aryl hydrocarbon receptor (Homo sapiens), sequence (P35869 whole entry, looked up): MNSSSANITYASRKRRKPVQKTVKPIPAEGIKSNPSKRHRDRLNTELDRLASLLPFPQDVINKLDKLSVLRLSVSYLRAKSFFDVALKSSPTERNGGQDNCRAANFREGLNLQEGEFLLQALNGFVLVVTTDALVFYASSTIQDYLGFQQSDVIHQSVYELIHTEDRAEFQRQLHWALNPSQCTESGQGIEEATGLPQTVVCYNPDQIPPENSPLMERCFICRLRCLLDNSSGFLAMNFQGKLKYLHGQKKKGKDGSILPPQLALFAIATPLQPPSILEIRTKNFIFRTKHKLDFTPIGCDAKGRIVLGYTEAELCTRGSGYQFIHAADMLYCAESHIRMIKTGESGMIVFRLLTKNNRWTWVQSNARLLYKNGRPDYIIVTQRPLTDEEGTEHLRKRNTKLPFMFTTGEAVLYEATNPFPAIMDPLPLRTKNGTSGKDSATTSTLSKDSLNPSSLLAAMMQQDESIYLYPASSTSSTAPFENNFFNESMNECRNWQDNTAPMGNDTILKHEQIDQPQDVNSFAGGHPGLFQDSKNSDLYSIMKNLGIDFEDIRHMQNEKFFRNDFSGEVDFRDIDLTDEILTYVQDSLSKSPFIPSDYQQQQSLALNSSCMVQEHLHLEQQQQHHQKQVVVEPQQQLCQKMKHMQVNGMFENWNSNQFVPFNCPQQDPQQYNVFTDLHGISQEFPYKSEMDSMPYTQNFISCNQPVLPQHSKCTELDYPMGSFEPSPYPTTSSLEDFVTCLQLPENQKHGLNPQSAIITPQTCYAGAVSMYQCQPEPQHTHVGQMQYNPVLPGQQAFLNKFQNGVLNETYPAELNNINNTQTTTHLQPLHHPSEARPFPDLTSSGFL

Turning to `c1ccc(COCc2ccccc2)cc1`, the Potency result in [1], in assay [2], in assay [3], in [4], in [5] and in [6] was “inactive” each time. In addition, the Potency result in [7], in assay [8], in [9] and in assay [10] was “inactive” throughout.
Turning to `CC(=O)Nc1ccc(N)cc1`, the Potency result in [1], in assay [2], in assay [3], in assay [4], in assay [5] and in assay [6] was “inactive” each time. In addition, the Potency result in assay [7], in [8] and in [9] was “inactive” each time.
In the case of `Cc1oncc1C(=O)Nc1ccc(C(F)(F)F)cc1`, the Potency result in assay [1], in assay [3], in [4], in assay [5], in assay [6] and in assay [8] was “inactive” each time. The Potency result in assay [9] and in [10] was “inactive” in each case. The Potency in [2] was 1.14 µM (active) and 21.7 µM (active); in assay [7], 30600 nM (active).
For `COCC(O)CO` (stereo not drawn), the Potency result in [1], in assay [2], in [3], in assay [4], in assay [5] and in assay [6] was “inactive” in each case. For the same compound, the Potency result in assay [7], in assay [8], in assay [9] and in [10] was “inactive” in each case.
For `O=C(Nc1ccc([N+](=O)[O-])cc1)Nc1ccc([N+](=O)[O-])cc1`, the Potency entry in [1], in [2], in [3], in assay [4], in [5] and in assay [9] was “inactive” in each case. In [10], the Potency result was “inactive”. Moreover, the Potency is 1330 nM (active) in [6] and 2660 nM (active) in assay [7].
Take `C=CC(=O)NCOCC(C)C`: the Potency entry in [1], in [2], in assay [3], in assay [4], in [5] and in assay [6] was “inactive” in each case. For the same compound, the Potency entry in [8], in assay [9] and in [10] was “inactive” in each case.
`CO[C@H]1O[C@H](CO)[C@@H](O)[C@H](O)[C@H]1O`: the Potency entry in [1], in [2], in [3], in assay [4], in assay [5] and in [6] was “inactive” in each case. Moreover, the Potency entry in assay [7], in assay [8] and in assay [10] was “inactive” each time.
For `CC(C)CCCCCOC(=O)CCCCC(=O)OCCCCCC(C)C`, the Potency result in assay [1], in [2], in assay [3], in assay [4], in [5] and in assay [6] was “inactive” throughout. The Potency entry in assay [8], in [9] and in assay [10] was “inactive” in each case.
Take `O=C(O)c1cccnc1C(=O)O`: the Potency result in assay [1], in assay [2], in [3], in [4], in [5] and in assay [6] was “inactive” in each case. The Potency entry in assay [7], in assay [8], in assay [9] and in assay [10] was “inactive” each time.
Regarding `CCOC(=O)c1ccccc1C`, the Potency entry in assay [1], in assay [2], in [3], in assay [4], in assay [5] and in assay [6] was “inactive” each time. Moreover, the Potency result in [8], in [9] and in assay [10] was “inactive” throughout.
Turning to `CC(C)CCCC(=O)O`, the Potency entry in [1], in [2], in [3], in [4], in [5] and in assay [6] was “inactive” each time. In addition, the Potency entry in assay [8], in assay [9] and in [10] was “inactive” each time.
For the compound `Cc1nc2ccccn2c(=O)c1CCN1CCC(C(=O)c2ccc(F)cc2)CC1`, the Potency entry in assay [1], in assay [2], in assay [3], in assay [4], in assay [5] and in assay [6] was “inactive” each time. Also, the Potency result in assay [8], in assay [9] and in [10] was “inactive” throughout.
As to `OC(CCCN1CCCCC1)(c1ccccc1)c1ccccc1`, the Potency entry in assay [1], in assay [2], in assay [3], in assay [4], in assay [5] and in assay [6] was “inactive” in each case. Besides, the Potency entry in assay [7], in assay [8], in assay [9] and in assay [10] was “inactive” in each case.
As to `CC1=CC(=O)CC(C)(C)C1(O)/C=C/C(C)=C\C(=O)O` (stereo not drawn), the Potency entry in [1], in assay [2], in [3], in assay [4], in [5] and in assay [6] was “inactive” each time. For the same compound, the Potency entry in assay [7], in [8] and in assay [10] was “inactive” in each case.
`CC1=C(C=O)C(C)(C)CCC1`: the Potency result in assay [1], in assay [2], in assay [3], in assay [4], in assay [5] and in assay [6] was “inactive” throughout. In addition, the Potency result in [8], in [9] and in assay [10] was “inactive” in each case.
For the compound `CC(C)CCCCCCOC(=O)CCCCC(=O)OCCCCCCC(C)C`, the Potency result in [1], in [2], in assay [3], in [4], in assay [5] and in [6] was “inactive” each time. Also, the Potency result in assay [8], in assay [9] and in assay [10] was “inactive” each time.
For the compound `ON(Cc1ccccc1)Cc1ccccc1`, the Potency result in assay [1], in assay [2], in [3], in [4], in [5] and in [6] was “inactive” each time. Moreover, the Potency entry in assay [7], in [8] and in assay [9] was “inactive” each time.
Turning to `Cc1ccnc2ccccc12`, the Potency entry in assay [1], in assay [2], in assay [3], in assay [4], in assay [5] and in [6] was “inactive” throughout. The Potency result in assay [7], in assay [8], in [9] and in [10] was “inactive” each time.
`c1cnc2c(n1)CCCC2`: the Potency entry in [1], in assay [2], in [3], in assay [4], in [5] and in [6] was “inactive” throughout. For the same compound, the Potency entry in assay [7], in [8], in [9] and in assay [10] was “inactive” in each case.
As for `CC1CC(O)CC(C)(C)C1` (stereo not drawn), the Potency result in assay [1], in assay [2], in [3], in assay [4], in assay [5] and in assay [6] was “inactive” in each case. The Potency result in assay [8] and in assay [9] was “inactive” throughout.
As for `CN1CCCN=C1/C=C/c1cccs1`, the Potency entry in assay [1], in assay [2], in assay [3], in assay [4], in assay [5] and in assay [6] was “inactive” in each case. Also, the Potency result in [8], in [9] and in [10] was “inactive” throughout.
On to `CCC(C)=O`, for which the Potency entry in assay [1], in [2], in assay [3], in [4], in [5] and in assay [6] was “inactive” throughout. Moreover, the Potency entry in [7], in assay [8], in [9] and in assay [10] was “inactive” each time.
As to `O=C(O)c1cccc(O)c1`, the Potency result in [1], in assay [2], in [3], in [4], in [5] and in assay [6] was “inactive” each time. Also, the Potency result in assay [7], in [8], in [9] and in [10] was “inactive” throughout.
Turning to `CCCCCCCCCCCCCCC[C@H](O)[C@@H](N)CO`, the Potency result in [1], in assay [2], in [3], in assay [4], in [5] and in assay [6] was “inactive” in each case. For the same compound, the Potency entry in assay [8] and in [10] was “inactive” throughout.
